Earlier results on 15 molecules are cited in PubChem BioAssay AID977611.

The nature of this data set: PubChem AID 977611. The conditions noted are these: PDB protein-ligand complexes, literature Kd.

About 3,900 (100%) of roughly 3,900 compounds were called active. No cut-off is given here; in the data, nearly all actives have Kd up to about 4200 µM. The set was probably picked from earlier hits. Some of the results follow. Where a SMILES comes first, the peptide text is derived from it. Non-standard residues stand in square brackets, D forms with d. Square brackets hold non-standard residues; d marks the D form. Residues, ends and D or L forms follow the SMILES beside them. Peptide text beside a SMILES is read from it. [ ]: non-standard residue; d: D form. Orn(CH(NH2)2) = NC(N)NCCC[C@H](N)C(=O)O; pGlu = O=C1CC[C@@H](C(=O)O)N1

As a reminder, the Kd is the free concentration of one partner at which half of the binding sites on the other are occupied at equilibrium, for simple one-to-one binding. Regarding H-AAAFSFKKSFKLSGFSFK-OH, the Kd (protein: Ca2+-Calmodulin, PDB entry 1iwq) is 0.0088 µM (active). Turning to `CC(=O)N[C@@H](CCCCN)C(=O)N[C@@H](CCCCN)C(=O)N[C@@H](CCCNC(N)N)C(=O)N[C@@H](Cc1ccc(O)cc1)C(=O)N[C@@H](CO)C(=O)N[C@@H](CCCNC(N)N)C(=O)N[C@@H](CCC(=O)O)C(=O)N[C@@H](Cc1ccccc1)C(=O)N[C@@H](CC(C)C)C(=O)N[C@@H](CC(C)C)C(=O)NCC(=O)N[C@@H](Cc1ccccc1)C(N)=O` (Ac-KK[Orn(CH(NH2)2)]YS[Orn(CH(NH2)2)]EFLLGF-NH2), the Kd (protein: EUKARYOTIC TRANSLATION INITIATION FACTOR 4E, PDB entry 4aza) is 0.103 µM (active). For the molecule `CC(=O)N[C@H](C(=O)N[C@@H](CCC(N)=O)C(=O)NCC(=O)N[C@@H](CO)C(=O)NCC(=O)N[C@@H](C)C(=O)N[C@@H](Cc1ccccc1)C(=O)NCC(=O)N[C@@H](CCCNC(N)N)C(N)=O)C(C)C` (Ac-VQGSGAFG[Orn(CH(NH2)2)]-NH2), the Kd (protein: Fab fragment of the mAb 106.3, PDB entry 3e8u) was 0.00038 µM (active). Take `CC(C)C[C@H](NC(=O)[C@H](CCCNC(N)N)NC(=O)[C@H](CCCNC(N)N)NC(=O)[C@H](CCCCN)NC(=O)[C@H](C)NC(=O)[C@H](CO)NC(=O)CN)C(=O)N[C@@H](Cc1ccccc1)C(=O)NCC(=O)N[C@@H](CCC(=O)O)C(=O)O` (H-GSAK[Orn(CH(NH2)2)][Orn(CH(NH2)2)]LFGE-OH): the equilibrium dissociation constant (Kd) (protein: phospho-CDK2/cyclin A, PDB entry 1h28) was 0.3 µM (active). For the molecule `Cc1n[nH]c(C)c1CCCOc1cc(C(=O)O)ccc1F`, the equilibrium dissociation constant (Kd) (protein: Transthyretin (V122I mutation), PDB entry 4hiq) is 0.0062 µM (active). Take `OCCOCCOCCOCCOCCOCCOCCOCCOCCOCCOCCOCCOCCOCCOCCOCCOCCOCCOCCOCCOCCOCCOCCOCCOCCO`: the Kd (protein: Prostaglandin-H2 D-isomerase L-PGDS C65A mutant, PDB entry 4oru) is 210 µM (active); the dissociation constant (Kd) (protein: Prostaglandin-H2 D-isomerase L-PGDS C65A-K59A double mutant, PDB entry 4orx) is 297 µM (active); the dissociation constant Kd (protein: Prostaglandin-H2 D-isomerase L-PGDS C65A-K59A double mutant, PDB entry 4ory) is 297 µM (active). In the case of `OC[C@@H]1O[C@@H](O[C@@H]2[C@@H](O)[C@H](O[C@@H]3CO[C@@H](O)[C@H](O)[C@H]3O)OC[C@H]2O)[C@H](O)[C@H]1O`, the Kd (protein: SUGAR TRANSPORTER SOLUTE-BINDING PROTEIN, PDB entry 4c1u) is 0.081 µM (active). Turning to `OC[C@@H]1O[C@@H](O[C@H]2[C@H](O[C@@H]3CO[C@@H](O[C@@H]4CO[C@@H](O)[C@H](O)[C@H]4O)[C@H](O)[C@H]3O)OC[C@@H](O)[C@@H]2O)[C@H](O)[C@H]1O`, the Kd (protein: SUGAR TRANSPORTER SOLUTE-BINDING PROTEIN, PDB entry 4c1t) was 0.0708 µM (active). As for `Nc1[nH]c(=S)nc2nc[nH]c12`, the equilibrium dissociation constant (Kd) (protein: 6-hydroxymethyl-7,8-dihydropterin pyrophosphokinase, PDB entry 4m5n) is 7.5 µM (active). For `CC(C)C[C@H](NC(=O)[C@@H]1CCC(=O)N1)C(=O)N[C@@H](Cc1ccc(O)cc1)C(=O)N[C@@H](CCC(=O)O)C(=O)N[C@H](C=O)CC(N)=O` (tested in a mixture with another compound) ([pGlu]LYEN-aldehyde), the Kd (protein: Sortilin, PDB entry 4po7) is 0.085 µM (active). With `C[C@H](NC(=O)[C@@H]1CCCN1)C(=O)N[C@@H](CCCNC(N)N)C(=O)N1CCC[C@H]1C(=O)N1CCC[C@H]1C(=O)N[C@@H](CCCCN)C(=O)N1CCC[C@H]1C(=O)N[C@@H](CCCNC(N)N)C(=O)N1CCC[C@H]1C(=O)N[C@@H](CCCNC(N)N)C(=O)N[C@@H](CCCNC(N)N)C(=O)O` (H-PA[Orn(CH(NH2)2)]PPKP[Orn(CH(NH2)2)]P[Orn(CH(NH2)2)][Orn(CH(NH2)2)]-OH), under “protein: SH3-domain of CIN85, PDB entry 2bz8”, the Kd was 2.5 µM (active). On to `CC(C)C[C@H](NC(=O)[C@H](CC(N)=O)NC(=O)[C@H](CC(C)C)NC(=O)[C@@H](NC(=O)[C@@H](NC(=O)[C@@H]1CCCN1C(=O)[C@H](CCCNC(N)N)NC(=O)[C@H](CCCCN)NC(=O)[C@@H]1CCCN1)[C@@H](C)O)[C@@H](C)O)C(=O)N[C@@H](Cc1ccccc1)C(=O)O` (HELM PEPTIDE1{P.K.[NC(N)NCCC[C@H](N[*:1])C(=O)[*:2]].P.T.T.L.N.L.F}$$$$V2.0), for which the Kd (protein: Mitogen-activated protein kinase 8 isoform 4, PDB entry 1ukh) is 0.42 µM (active). With H-PDYFL-OH, the dissociation constant Kd (protein: Serine/threonine-protein phosphatase 2A activator PTPA, PDB entry 4ny3) is 49.5 µM (active). In the case of `CC(C)C[C@H](NC(=O)[C@H](CCCCN)NC(=O)[C@H](CCCCN)NC(=O)[C@H](CC(C)C)NC(=O)[C@@H]1CCCN1C(=O)[C@H](CCCCN)NC(=O)[C@@H]1CCCN1)C(=O)N[C@@H](CCCNC(N)N)C(=O)N[C@@H](Cc1ccccc1)C(=O)N[C@@H](CC(=O)O)C(=O)O` (H-PKPLKKL[Orn(CH(NH2)2)]FD-OH), the Kd (protein: phospho-CDK2/cyclin A, PDB entry 1h25) is 1.8 µM (active). For the molecule `CSCC[C@H](NC(=O)[C@H](Cc1cnc[nH]1)NC(=O)[C@H](CCC(N)=O)NC(=O)[C@H](CCCNC(N)N)NC(=O)[C@H](CCC(=O)O)NC(=O)[C@H](Cc1ccccc1)NC(=O)[C@H](CCCCN)NC(=O)[C@H](C)NC(=O)[C@H](C)NC(=O)[C@H](C)NC(=O)[C@@H](NC(=O)[C@H](CCC(=O)O)NC(=O)[C@@H](N)CCCCN)[C@@H](C)O)C(=O)N[C@@H](CC(=O)O)C(=O)N[C@@H](CO)C(N)=O` (H-KETAAAKFE[Orn(CH(NH2)2)]QHMDS-NH2), the Kd reads like this: (protein: Ribonuclease S(RNase S), PDB entry 1j7z) 0.02 µM (active); (protein: Ribonuclease S(RNase S), PDB entry 1j80) 0.3 µM (active); (protein: Ribonuclease S(RNase S), PDB entry 1j81) 0.08 µM (active).
